Reference: PubChem BioAssay
Calls of active or inactive are those of the source.

Legend:
[1] = binders of probe aFSTL3 on microarray, primary screen, stem cell growth factor project, biochemical, small-molecule microarray, fluorescence 635/667 (AID 1064); conditions: higher = more signal;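 also: measures binding of the biotinylated anti-FSTL3 antibody to printed compounds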
[2] = binders from COS7 lysate, DM2A8 probe, primary screen, torsin A project, cell lysate, small-molecule microarray, fluorescence 635/667 (AID 1065); conditions: higher = more signal, COS7 lysate expressing mutant human TOR1A
[3] = binders of probe aFGF2 on microarray, primary screen, stem cell growth factor project, biochemical, small-molecule microarray, fluorescence 635/667 (AID 1067); conditions: higher = more signal;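 also: measures binding of biotinylated aFGF2 protein to printed compounds on slides; z-score merges feature fluorescence and signal-to-noise across triplicate slides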
[4] = binders of probe aFGF10 on microarray, primary screen, stem cell growth factor project, biochemical, small-molecule microarray, fluorescence 635/667 (AID 1071); conditions: higher = more signal;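 also: score merges 667 nm spot intensity and signal to noise from triplicate slides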
[5] = molecular target: Neurogenic locus notch homolog protein 2 (Homo sapiens) (UniProt Q04721); assay: Notch2 binders on small-molecule microarrays, primary screen, biochemical, small-molecule microarray, 635 nm fluorescence, stem cell growth factors (AID 1073); conditions: Notch2 binding, higher = more signal
[6] = molecular target: Pro-neuregulin-1, membrane-bound isoform (Homo sapiens) (UniProt Q02297); assay: NRG1 binders on small-molecule microarrays, primary screen, psychiatric disease protein project, biochemical, small-molecule microarray, fluorescence 635/667 (AID 1075); conditions: NRG1 binding, 635 nm fluorescence, higher = more signal;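 also: score combines 667 nm spot fluorescence with signal to noise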
[7] = system: Neuregulin-1 EGF-like domain; assay: binders of neuregulin-1 EGF-like domain, primary screen, biochemical, small-molecule microarray, 635 nm fluorescence (AID 1081); conditions: small-molecule microarray binding, higher = more signal;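 also: binding of the protein to compounds printed on small-molecule microarray slides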
[8] = FRG1 promoter luciferase signal modulators, primary screen, FRG1 inhibition for FSHD, cell-based, C2C12 myotubes, firefly/Renilla luciferase, luminescence (AID 1084); conditions: higher = more signal, called active from +8 up or from −8 down
[9] = binders of probe aFST on microarray, primary screen, stem cell growth factor project, biochemical, small-molecule microarray, fluorescence 635/667 (AID 1086); conditions: higher = more signal;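 also: score merges 667 nm fluorescence with signal-to-noise of each printed compound spot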
[10] = binders of probe aHhip on microarray, primary screen, stem cell growth factor project, biochemical, small-molecule microarray, fluorescence 635/667 (AID 1087); conditions: higher = more signal;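 also: score merges spot fluorescence at 667nm with spot signal to noise ratio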

Neurogenic locus notch homolog protein 2 (Homo sapiens), sequence (Q04721 whole entry, looked up, canonical isoform): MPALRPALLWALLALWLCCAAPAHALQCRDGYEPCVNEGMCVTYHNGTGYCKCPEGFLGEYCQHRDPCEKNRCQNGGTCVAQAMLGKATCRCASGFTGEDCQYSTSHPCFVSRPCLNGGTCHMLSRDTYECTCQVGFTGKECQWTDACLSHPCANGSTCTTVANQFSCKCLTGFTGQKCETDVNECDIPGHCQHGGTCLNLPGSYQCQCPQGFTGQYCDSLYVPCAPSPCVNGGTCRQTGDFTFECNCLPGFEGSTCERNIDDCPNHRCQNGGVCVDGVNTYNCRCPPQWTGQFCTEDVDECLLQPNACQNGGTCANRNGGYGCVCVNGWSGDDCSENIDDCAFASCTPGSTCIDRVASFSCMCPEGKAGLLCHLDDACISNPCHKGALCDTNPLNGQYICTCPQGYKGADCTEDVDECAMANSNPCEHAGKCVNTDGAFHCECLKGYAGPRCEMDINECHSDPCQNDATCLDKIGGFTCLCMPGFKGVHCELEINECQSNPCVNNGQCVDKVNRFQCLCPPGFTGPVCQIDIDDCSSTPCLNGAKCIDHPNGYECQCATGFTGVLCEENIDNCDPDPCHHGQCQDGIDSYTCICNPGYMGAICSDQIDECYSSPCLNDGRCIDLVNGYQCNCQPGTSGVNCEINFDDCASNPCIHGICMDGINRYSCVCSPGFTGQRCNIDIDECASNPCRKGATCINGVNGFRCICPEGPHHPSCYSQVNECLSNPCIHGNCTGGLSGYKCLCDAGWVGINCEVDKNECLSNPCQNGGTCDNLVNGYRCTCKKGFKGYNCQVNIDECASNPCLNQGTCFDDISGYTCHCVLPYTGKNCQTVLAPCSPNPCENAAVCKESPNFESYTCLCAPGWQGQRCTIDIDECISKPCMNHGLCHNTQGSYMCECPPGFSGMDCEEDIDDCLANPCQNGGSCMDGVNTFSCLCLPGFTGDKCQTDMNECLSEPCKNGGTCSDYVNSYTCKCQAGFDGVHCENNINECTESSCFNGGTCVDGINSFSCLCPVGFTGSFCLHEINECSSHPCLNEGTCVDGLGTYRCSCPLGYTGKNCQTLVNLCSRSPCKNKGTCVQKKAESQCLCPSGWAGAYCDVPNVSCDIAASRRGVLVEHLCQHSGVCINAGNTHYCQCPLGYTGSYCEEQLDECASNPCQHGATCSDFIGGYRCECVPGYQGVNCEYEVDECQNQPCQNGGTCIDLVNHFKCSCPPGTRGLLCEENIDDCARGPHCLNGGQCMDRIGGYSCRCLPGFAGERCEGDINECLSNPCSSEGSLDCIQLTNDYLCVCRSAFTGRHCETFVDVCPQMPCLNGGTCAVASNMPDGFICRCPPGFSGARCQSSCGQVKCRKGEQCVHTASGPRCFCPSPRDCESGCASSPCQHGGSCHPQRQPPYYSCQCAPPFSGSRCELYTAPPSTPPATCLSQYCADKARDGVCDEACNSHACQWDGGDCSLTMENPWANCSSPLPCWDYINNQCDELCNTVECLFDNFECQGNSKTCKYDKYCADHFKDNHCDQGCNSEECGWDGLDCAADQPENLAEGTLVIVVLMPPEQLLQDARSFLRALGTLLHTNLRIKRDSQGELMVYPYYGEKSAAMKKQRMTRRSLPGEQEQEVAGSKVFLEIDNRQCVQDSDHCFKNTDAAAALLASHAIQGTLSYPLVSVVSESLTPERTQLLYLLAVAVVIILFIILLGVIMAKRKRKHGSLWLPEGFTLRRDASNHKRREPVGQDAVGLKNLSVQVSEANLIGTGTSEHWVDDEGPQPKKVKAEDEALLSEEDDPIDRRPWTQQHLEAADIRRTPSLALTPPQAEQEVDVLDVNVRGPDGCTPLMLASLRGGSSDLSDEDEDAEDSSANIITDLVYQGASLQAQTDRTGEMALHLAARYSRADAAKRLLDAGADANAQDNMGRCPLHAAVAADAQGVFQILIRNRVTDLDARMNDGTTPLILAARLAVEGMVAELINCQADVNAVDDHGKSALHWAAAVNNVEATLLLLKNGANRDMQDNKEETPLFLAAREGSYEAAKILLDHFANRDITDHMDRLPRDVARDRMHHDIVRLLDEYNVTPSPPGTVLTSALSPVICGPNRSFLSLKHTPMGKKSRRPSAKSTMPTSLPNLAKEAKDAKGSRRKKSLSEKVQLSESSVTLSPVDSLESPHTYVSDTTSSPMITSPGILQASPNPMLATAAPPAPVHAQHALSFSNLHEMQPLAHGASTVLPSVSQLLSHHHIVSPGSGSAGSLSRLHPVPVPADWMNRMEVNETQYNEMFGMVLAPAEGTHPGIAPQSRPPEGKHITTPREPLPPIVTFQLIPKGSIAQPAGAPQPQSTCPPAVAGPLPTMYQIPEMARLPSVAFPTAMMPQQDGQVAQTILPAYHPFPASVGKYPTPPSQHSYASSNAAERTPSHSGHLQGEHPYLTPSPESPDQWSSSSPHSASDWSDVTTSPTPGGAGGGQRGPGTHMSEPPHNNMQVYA
Pro-neuregulin-1, membrane-bound isoform (Homo sapiens), sequence (Q02297 whole entry, looked up, the tested form may be a part, canonical isoform): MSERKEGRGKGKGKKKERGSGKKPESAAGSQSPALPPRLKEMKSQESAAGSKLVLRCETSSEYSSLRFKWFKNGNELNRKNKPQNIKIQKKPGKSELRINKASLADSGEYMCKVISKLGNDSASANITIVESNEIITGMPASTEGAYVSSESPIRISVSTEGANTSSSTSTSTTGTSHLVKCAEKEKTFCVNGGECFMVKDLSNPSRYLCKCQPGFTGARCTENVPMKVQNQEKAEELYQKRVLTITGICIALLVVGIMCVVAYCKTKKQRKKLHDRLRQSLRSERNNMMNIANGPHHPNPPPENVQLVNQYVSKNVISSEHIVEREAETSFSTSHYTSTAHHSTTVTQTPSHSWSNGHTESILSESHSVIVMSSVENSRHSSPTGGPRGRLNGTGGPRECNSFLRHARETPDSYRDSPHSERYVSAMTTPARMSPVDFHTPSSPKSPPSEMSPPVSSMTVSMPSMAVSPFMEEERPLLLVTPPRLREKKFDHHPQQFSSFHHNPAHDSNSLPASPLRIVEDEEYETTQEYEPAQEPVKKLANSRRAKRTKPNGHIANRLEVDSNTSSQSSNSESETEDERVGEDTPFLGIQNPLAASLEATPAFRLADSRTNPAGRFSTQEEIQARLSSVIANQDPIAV

Row | Structure (SMILES) | composite z-score [1] | composite z-score [2] | composite z-score [3] | composite z-score [4] | composite z-score [5] | composite z-score [6] | composite z-score [7] | z-score [8] | composite z-score [9] | composite z-score [10]
1 | COc1ccc(C(O)C2C=CC3C(=O)N(c4ccccc4)C(=O)C3N2Nc2ccc(C(C)C)cc2)cc1OCc1ccccc1 (stereo not given) | 0.838 | 0.369 | 0.227 | 1.08 | 1.61 | 1.26 | 1.1 | -1.44 (inactive) | 1.62 | -0.168
2 | OC([C@@H]1CC(c2ccccc2)=NO1)[C@H]1CC(c2ccccc2)=NO1 (stereo not given in full) | 0.0787 | -0.141 | -0.0634 | 0.287 | 0.178 | -0.0896 | 0.563 | 0.364 (inactive) | 0.227 | 0.0024
3 | O=C1NC(=O)C2C1C=CC(C(O)c1cccc3ccccc13)N2Nc1ccccn1 (stereo not given) | -0.0559 | 0.143 | -0.0281 | 0.357 | 1.19 | 0.961 | 0.39 | 0.661 (inactive) | 0.125 | -0.242
4 | COC(=O)C=C(CC(O)c1cccc(Cl)c1)OC (stereo not given) | 1.55 | 0.172 | 0.54 | 0.0631 | -0.0372 | 1.76 | 1.21 | -4.2 (inactive) | 1.65 | -0.0879
5 | C=C(COC)/C(=C/C[C@H](OC(=O)c1ccncc1)c1ccc(OCCO)cc1)c1cnc2ccccc2c1 | -0.219 | 0.833 | 0.0485 | 0.97 | 1.57 | 1.4 | 1.14 | 1.87 (inactive) | 1.14 | 0.12
6 | COc1ccc(NN2C(C(O)c3ccc([N+](=O)[O-])cc3)C=CC3C(=O)N(C4CCCCC4)C(=O)C32)cc1 (stereo not given) | 0.091 | -0.174 | -0.0782 | 0.389 | 0.901 | 0.348 | 0.755 | -0.068 (inactive) | 0.844 | -0.0346
7 | O=C1C2C=CC(C(O)c3c(F)cccc3Cl)N(Nc3ccccc3)C2C(=O)N1c1ccccc1 (stereo not given) | -0.0072 | -0.0274 | 0.0363 | 0.354 | 1.7 | 1.86 | 1.25 | -3.84 (inactive) | 1.09 | -0.359
8 | Cc1ccc(S[C@]2(C(=O)NC(C)C)CC(=O)N(Cc3ccccc3Cl)[C@@H]2c2ccc(CO)cc2I)cc1 | 0.319 | -0.756 | -0.223 | -0.719 | -1.31 | 1.85 | 1.02 | -1.42 (inactive) | -0.377 | -0.0994
9 | C=CC[C@@]1(C(=O)NCc2ccccc2)N=C(c2ccc(OCCCO)cc2)O[C@@H]1c1ccccc1N=[N+]=[N-] | 0.127 | 0.852 | 0.071 | 0.942 | 1.44 | 1.74 | 1.27 | 0.206 (inactive) | 1.31 | 0.111
10 | CCc1oc(CC[C@@H](CO)NC(=O)NCCn2cc(C3(O)CCCCC3)nn2)c(C(=O)OC)c1C(=O)OC | -0.33 | 0.979 | -0.0549 | 0.809 | 0.924 | 0.172 | 1.23 | 0.306 (inactive) | 0.457 | -0.353
11 | C[C@@H]1ON(c2cccc(C(=O)OC(C)(C)C)c2)[C@H](c2ccc(Br)cc2)[C@H]1C(=O)N1C(=O)OC[C@H]1Cc1ccccc1 | -0.532 | 0.351 | -0.031 | 0.511 | 1.37 | 0.457 | 0.958 | -0.295 (inactive) | 0.625 | 0.245
12 | CC(C)C(=C=CC[C@@H](O)c1ccccc1OCCO)CCO | -0.386 | -0.193 | -0.115 | 0.269 | 0.0761 | 1.71 | 1.36 | -1.6 (inactive) | 0.285 | -0.214
13 | C=CCN1C(=O)[C@]2(O[C@H](CCO)[C@@H]([Si](C)(C)c3ccc(OC)cc3)[C@@H]2C)c2cc(N3C(=O)c4cccc5cccc3c45)ccc21 | -0.0848 | 0.326 | -0.1 | 0.607 | 0.322 | 0.828 | 1.2 | -2.66 (inactive) | -0.17 | -0.236
14 | COCCOC(=O)N1C(=O)[C@@]2(c3cc(C#CCCO)ccc31)[C@H](C(=O)N1CCN(c3ncccn3)CC1)[C@H]1C(=O)O[C@H](c3ccccc3)[C@H](c3ccccc3)N1[C@@H]2c1ccccc1OCCO | -0.545 | 0.217 | -0.0546 | 0.537 | 1.3 | 1.37 | 1.15 | -0.428 (inactive) | 0.335 | -0.0296
15 | C=C[C@H](COC(C)=O)N(C(=O)OC(C)(C)C)S(=O)(=O)c1ccc(Br)cc1 | 0.726 | 0.303 | 0.278 | 0.348 | 1.33 | -0.243 | 0.652 | -1.89 (inactive) | 1.23 | 0.32
16 | O=C(c1ccccc1)N1Cc2ccccc2[C@@H]2OC(c3ccc(OCCCO)cc3)=N[C@]2(Cc2ccccc2)C1=O | -0.0231 | 0.483 | 0.0462 | 0.158 | 0.649 | 1.32 | 1.24 | -1.05 (inactive) | -0.171 | -0.208
17 | C=CCN(Cc1ccccc1)C(=O)C(c1cccs1)N(CCOCCO)C(=O)/C=C\C(=O)O (stereo not given) | 0.713 | -1.43 | -0.203 | -0.873 | -1.04 | -0.353 | -0.421 | 0.919 (inactive) | -1.59 | -0.341
